Experimental data: PubChem BioAssay
Activity calls are given as the source filed them.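 The calls were made as follows: active = inhibition over a set limit, the all-compound mean plus 3 SD, in both replicate runs; inconclusive = over that limit in just one replicate run; inactive = at or under that limit in both runs.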

Assay: inhibitors of the yeast RAM network, pilot screen, dse1pr::URA3 reporter, 5-FOA selection (AID 869);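 also: 0% = DMSO wells with no growth and 100% = 10 µM 1-NA-PP1 with full growth; RAM network block rescues cells from 5-FOA so hits raise OD615 growth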
Settings: S. cerevisiae dse1pr::URA3 5-FOA growth, OD615, 2 d; at 10 µM; active compounds read high; strain carries analog-sensitive mutant Cbk1 kinase

inhibition, inactive:
CS(=O)(=O)N(Cc1ccc(C(=O)NCc2ccco2)cc1)c1ccccc1 -0.1%
COc1ccc(N(CC(=O)N2CCN(C)CC2)S(C)(=O)=O)cc1OC 0.64%
Cc1ncc(CO)c2cc(S(=O)(=O)c3ccc(F)cc3)c(=O)oc12 0.14%
CCN(CC)c1ccc(/C=N/n2c(C)cc(C)cc2=O)cc1 0.145%
COc1ccc(C)cc1NC(=O)c1cc2c(CO)cnc(C)c2oc1=N 1.31%
Cc1cc(C)nc(SCC(=O)Nc2ccc(S(=O)(=O)Nc3onc(C)c3C)cc2)n1 0.88%
CCCCOC(=O)c1ccc(NS(=O)(=O)c2cc(-c3nnnn3CC)ccc2OC)cc1 0.93%
Cc1oc(-c2ccc(Cl)cc2)nc1CN1CCCC(C(=O)N2CCN(C(=O)c3ccco3)CC2)C1 (stereo not given) -0.38%
COc1ccc(NC(=O)N(Cc2ccc(C)cc2)Cc2ccccn2)c(OC)c1 0.455%
O=C(O)c1ccc(NS(=O)(=O)c2cccc3cccnc23)cc1 2.25%
Cc1c(C(=O)NCc2ccc3c(c2)OCO3)sc2nc(-c3ccc(F)cc3)cn12 2.14%
Nc1c(S(=O)(=O)c2ccccc2)c2nc3ccccc3nc2n1Cc1ccco1 2.83%
CCN(CCNC(=O)CCCn1nc(C)n2c(cc3sccc32)c1=O)c1ccccc1 -0.2%
Cc1ccc(N2CC(C(=O)Nc3cccc(F)c3)CC2=O)cc1 (stereo not given) -0.185%
CCOc1ccc(NC(=O)CN2C(=O)COc3ccc(Cl)cc32)cc1 2.06%
CN1CCN(c2ccccc2NC(=O)C(Cc2ccccc2)n2cccc2)CC1 (stereo not given) 2.68%
CN1CCCc2cc3c(C(F)(F)F)cc(=O)oc3nc21 1.14%
O=C(Nc1nc(-c2ccccn2)cs1)C1COc2ccccc2O1 (stereo not given) 0.255%
Cc1cc(-c2nnc(-c3cc4ccccc4oc3=O)o2)c(C)n1-c1ccccc1 3.04%
COc1cccc(-c2nc(CS(=O)CC(=O)NCc3ccc4c(c3)OCO4)c(C)o2)c1 (stereo not given) 3%
CCCCC(=O)OCCNC(=O)c1cc2ccccc2oc1=O 2.96%
CC(=O)Nc1ccc(S(=O)(=O)NCCc2cc3c(C)ccc(C)c3[nH]c2=O)cc1 1.82%
Fc1cc2nc(-c3ccncc3)[nH]c2cc1F 0.625%
CCC(=O)NCCn1c(C)cc2ccccc21 1.91%
O=C(O)c1cccc(NS(=O)(=O)c2cccc3cccnc23)c1 0.655%
NC(=O)COc1ccc(=O)n(-c2ccccc2)n1 1.23%
COc1cc2c(C(=O)NCc3ccccn3)cn(C)c(=O)c2cc1OC 1.86%
CCOc1ccc(N(CC(=O)NCc2ccccc2)S(C)(=O)=O)cc1 0.535%
COc1ccc(S(=O)(=O)Cc2ccc(C(=O)N3CCN(C4CCCCC4)CC3)o2)cc1 0.75%
CCn1c(CNC(=O)C23CC4CC(CC(C4)C2)C3)nnc1SCC(=O)Nc1nnc(C)s1 2.5%
COc1ccc(N(CC(=O)NCc2ccco2)S(=O)(=O)c2c(C)nn(C)c2C)cc1 0.185%
Cc1cccnc1NC(=O)c1c(O)c2ccccc2n(C)c1=O -0.005%
COc1ccc(C2OC(=O)CC2C(=O)N2CCN(c3cc(Cl)ccc3C)CC2)cc1OC (stereo not given) 0.44%
CCc1cc2c(=O)c(-c3nc4ccccc4n3C)c(C(C)C)oc2c(CN2CCN(C)CC2)c1O 1.74%
CCCSc1nnc2c(n1)OC(c1cccn1C)N(C(C)=O)c1ccccc1-2 (stereo not given) 0.505%
CC(NC(=O)CSc1ncnc2nc[nH]c12)c1ccccc1 (stereo not given) 0.755%
Cc1ccc(-n2nnc3c(=O)n(CC(=O)NCc4ccco4)cnc32)cc1 3.36%
O=C(c1oc(=O)c2ccccc2c1-c1ccccc1)N1CCC(O)CC1 1.25%
CC(CCCC(C)(C)O)NCCO (stereo not given) 2.67%
O=C(c1ccco1)N1CCN(c2nc3ccsc3c(=O)s2)CC1 2.1%
